Screening results (PubChem)
In the library only some 12% were active in any assay of this set; here they are far more common.
PI5P4K alpha inh: qHTS for Inhibitors of phosphatidylinositol 5-phosphate 4-kinase (PI5P4K). Phosphatidylinositol 5-phosphate 4-kinase type-2 alpha (Homo sapiens), P48426. PI5P4Kalpha enzyme, ADP-Glo luminescence, 60 min; hits give low values. max response, %. 330,000 compounds, 1.2% hits. AID 652105, 2013; active = max response of -50% or lower; inconclusive = between -30% and -50%; inactive = -30% or higher; note: value at the top dose of about 77 µM; % is set by controls: 0 for no effect and ±100 for the full control effect
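Controls without substrate or without enzyme flank wells where PI5P4Kalpha converts substrate using 5 microM ATP (final). Incubation lasts 60 minutes at room temperature; ADP formed is read by ADP-Glo luminescence.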
PLK1 PBD inh: qHTS for Inhibitors of PLK1-PDB (polo-like kinase 1 - polo-box domain): Primary Screen | Serine/threonine-protein kinase PLK1 (Homo sapiens), P53350 | Plk1 PBD binding of FITC phosphopeptide, fluorescence polarization | Potency, µM, without a hit: max response, negative = inhibition, usual class: inhibitors | 360,000 compounds, 2.8% hits; note: potency is the fitted concentration of half-maximal effect; series mostly up to about 57 µM; % is set by controls: 0 for no effect and ±100 for the full control effect; nearly all actives have a fitted effect of over 65% in size
G9a inh: qHTS Assay for Inhibitors of Histone Lysine Methyltransferase G9a | Histone-lysine N-methyltransferase EHMT2 (Homo sapiens), Q96KQ7 | G9a H3K9 monomethylation, AlphaScreen, 2 h | Potency, µM (titrated, usually from 102 µM), for the others: top-dose activity, negative = inhibition, actives largely listed as inhibitors | 350,000 compounds, 8.8% hits; note: potency is the fitted concentration of half-maximal effect; % is set by controls: 0 for no effect and ±100 for the full control effect; nearly all actives have a fitted effect of over 75% in size
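Compounds were preincubated with 20 nM G9a for 15 min, after which biotinylated H3K9 peptide (500 nM) and SAM (20 uM) started a 2 h room-temperature reaction. Monomethylated product was quantified by antibody-based AlphaScreen chemiluminescence.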
JMJD2A Tudor inh: qHTS Assay for Inhibitors of JMJD2A-Tudor Domain; Lysine-specific demethylase 4A (Homo sapiens), O75164; AlphaScreen JMJD2A-Tudor / H3K4me3 peptide binding; Potency, µM (series often up to 114 µM), for inactives: at the top dose activity change, negative = inhibition, actives largely listed as inhibitors; 390,000 compounds, 4.4% hits; note: potency is the fitted concentration of half-maximal effect; % is set by controls: 0 for no effect and ±100 for the full control effect; nearly all actives have a fitted effect of over 50% in size
Target sequence (O75164 whole entry, looked up, the tested form may be a part): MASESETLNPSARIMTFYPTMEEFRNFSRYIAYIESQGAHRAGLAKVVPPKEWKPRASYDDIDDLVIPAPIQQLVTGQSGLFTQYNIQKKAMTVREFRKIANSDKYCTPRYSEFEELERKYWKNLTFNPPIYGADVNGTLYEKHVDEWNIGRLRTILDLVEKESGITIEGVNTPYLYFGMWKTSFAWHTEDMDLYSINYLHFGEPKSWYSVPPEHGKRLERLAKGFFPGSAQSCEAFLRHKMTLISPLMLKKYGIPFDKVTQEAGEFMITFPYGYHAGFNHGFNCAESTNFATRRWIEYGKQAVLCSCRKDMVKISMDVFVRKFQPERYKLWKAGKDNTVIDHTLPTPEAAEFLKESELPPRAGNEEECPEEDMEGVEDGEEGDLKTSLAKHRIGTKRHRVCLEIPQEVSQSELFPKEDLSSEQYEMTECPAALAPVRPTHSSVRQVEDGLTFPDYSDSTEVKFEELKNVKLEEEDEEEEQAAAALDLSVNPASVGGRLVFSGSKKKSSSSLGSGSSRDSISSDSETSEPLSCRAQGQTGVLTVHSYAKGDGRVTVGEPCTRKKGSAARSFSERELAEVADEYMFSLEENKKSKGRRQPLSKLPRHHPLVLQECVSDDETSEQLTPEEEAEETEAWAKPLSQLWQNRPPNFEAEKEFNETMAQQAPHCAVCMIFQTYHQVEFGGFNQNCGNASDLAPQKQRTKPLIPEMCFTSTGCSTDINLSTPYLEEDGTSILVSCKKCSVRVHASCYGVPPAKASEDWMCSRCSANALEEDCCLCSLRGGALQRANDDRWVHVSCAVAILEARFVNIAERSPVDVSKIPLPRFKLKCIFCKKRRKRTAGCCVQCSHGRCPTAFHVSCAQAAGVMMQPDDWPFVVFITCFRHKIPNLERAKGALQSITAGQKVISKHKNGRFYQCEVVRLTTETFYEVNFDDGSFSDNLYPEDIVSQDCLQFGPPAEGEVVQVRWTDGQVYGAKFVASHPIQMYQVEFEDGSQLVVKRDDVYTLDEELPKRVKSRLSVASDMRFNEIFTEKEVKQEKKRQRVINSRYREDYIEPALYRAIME
HP1b binding inh: HTS for Inhibitors of HP1-beta Chromodomain Interactions with Methylated Histone Tails. Chromobox protein homolog 1 (Homo sapiens), P83916. AlphaScreen HP1-beta / biotin-H3K9me3 peptide binding. Potency, µM (highest dose often 114 µM), without a hit: top-dose activity change, negative = inhibition, actives largely listed as inhibitors. 390,000 compounds, 0.56% hits. AID 540317, 2011; note: potency is the fitted concentration of half-maximal effect; nearly all actives have a fitted effect of over 70% in size
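Compound inhibition of the preformed complex between 50 nM HP1-beta and 50 nM biotinylated H3K9me3 peptide was read by AlphaScreen. Buffer was PBS pH 7.4 with 0.01% Tween-20. Incubations ran 30 min at room temperature, with 10 ug/mL donor/acceptor beads.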
BAZ2B inh: qHTS Assay for Inhibitors of BAZ2B | AlphaScreen BAZ2B-H3K14Ac peptide displacement | Potency, µM (titrated, usually from 114 µM), for inactives: top-dose activity change, negative = inhibition, hits mostly inhibitors | 360,000 compounds, 4.4% hits | AID 504333, 2011; note: potency is the fitted concentration of half-maximal effect; % is set by controls: 0 for no effect and ±100 for the full control effect; nearly all actives have a fitted effect of over 60% in size
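Multi-concentration screen (max 110 uM) measuring displacement of acetylated histone H3 peptide from BAZ2B by AlphaScreen, using 50 nM protein, 50 nM peptide and 10 ug/mL streptavidin donor plus Ni-chelate acceptor beads.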
Numbers without * were called inactive; ? = inconclusive; nt = no result given; [ ] = remark or other dose. Unless noted, calls come from the whole dose curve; as a rule, active = well fitted curve in the direction sought with a large enough effect; inconclusive = small, poorly fitted or top-dose-only effect, or another doubt; inactive = no such curve, though single readings can be large; an effect the other way counts as inactive or inconclusive.

SMILES	PI5P4K alpha inh	PLK1 PBD inh	G9a inh	JMJD2A Tudor inh	HP1b binding inh	BAZ2B inh
COc1cc(Cl)c(C)cc1NC(=O)c1ccc2c(SCC(=O)O)c3c(nc2c1)CCCC3	-18.6	42.3µM*	-10.0%	?	-3.8%	?
COc1ccccc1/C=C1\SC(=S)N(N2C(=O)CCCC2=O)C1=O	9.8	0.2%	20µM*	?	?	?
O=C(N/N=C/c1cc([N+](=O)[O-])ccc1O)c1cccc2ccccc12	nt	nt	nt	nt	nt	2.5%
O=C(O)c1ccc2c(=O)n(-c3ccccc3F)c(=S)[nH]c2c1	?	0.0%	?	?	20.4%	?
O=C1c2oc3ccccc3c(=O)c2C(c2cccc(O)c2)N1CCCN1CCOCC1 (configuration not stated)	2.9	-25.2%	89.1µM*	-10.0%	22.5%	10.7%
S=c1[nH]nc(C2CCCCC2)n1/N=C/c1ccccc1	-3.9	?	20µM*	56.2µM*	-7.7%	-38.4%
O=C(CCn1c(=O)oc2ccccc21)NCCN1CCc2ccccc2C1	nt	-2.6%	?	50.1µM*	17.9%	6.6%
CCOC(=O)C1CCN(c2c(C(=O)c3ccccc3)cnc3ccc(CC)cc23)CC1	-2.5	1.7%	?	-18.8%	18.3%	?
CCCc1nnc(SCC(=O)Nc2cccc(C(F)(F)F)c2)o1	1.4	-7.4%	17.9%	-7.2%	-0.4%	6.6%
O=S(=O)(Nc1ccc(N2CCOCC2)cc1)c1c(F)cc(F)cc1Br	?	?	39.8µM*	-24.8%[57.1 µM]	?	-29.6%
O=c1cc(O)c2ccccc2n1Cc1ccccc1F	-0.8	-4.4%	-31.6%	-21.5%	1.1%	-9.9%
COc1ccc(-n2c(=O)c3c4c(sc3n(C)c2=O)CN(C(C)=O)CC4)cc1	nt	nt	-1.5%[59 µM]	5.1%	28.5%	-2.4%
Cc1occc1-c1nnc(SCC(=O)c2ccc(F)cc2)n1Cc1ccco1	-14.3	-7.5%	10µM*	-30.1%	-3.5%	50.1µM*
Cc1ccc(S(=O)(=O)Nc2ccc(-c3ccc4nncn4n3)cc2)cc1	-3.7	-12.7%	-0.9%[0.501 µM]	-2.1%	10.5%	6.0%
COc1ccc(C(=O)NC(C)CCc2ccccc2)c(O)c1 (configuration not stated)	4.5	-14.5%	91.5%	27.5%	63.7%	32.3%
COc1ccc(N(C(C)C(=O)N/N=C/c2ccc(OC(C)C)cc2)S(C)(=O)=O)cc1 (configuration not stated)	nt	1.8%	?	-18.2%	19.1%	?
COc1ccc(-c2sc3ccc(N4CCOCC4)cc3c2C#CC(C)(C)O)cc1	32.1	1.6%	-2.3%[0.501 µM]	?	26.9%	50.1µM*
O=C(O)Cn1nc(-c2ccccc2)cc1-c1ccccc1	0.5	21.2µM*	nt	?	-0.3%	4.6%
Cc1ccc(Cl)cc1NC(=O)Cn1c(C)csc1=O	2.6	-3.7%	6.0%[12.7 µM]	-0.3%	18.8%	7.6%
Cc1ccc(-c2nc3ccccc3[nH]2)cc1NC(=O)/C=C/c1ccco1	nt	-6.9%	-6.2%[2.33 µM]	?	-21.1%	50.1µM*
CCN(CC)c1ccc(C2Nc3cccc4cccc(c34)N2)cc1	-0.2	2.2%	nt	?	?	-27.8%
Cc1ccc2c(c1)C(c1ccccc1)N(C(=O)COc1ccc(Cl)cc1Cl)CC(=O)N2 (configuration not stated)	nt	nt	-8.5%[59 µM]	-21.2%	15.5%	-16.9%
CCOc1cc(CNC(=O)c2ccc3c(c2)nc2n3CCCCC2)ccc1OC	nt	nt	16.8%[59 µM]	-16.9%	17.0%[57 µM]	15.1%
c1ccc2c(c1)OCC(c1nnc3sc(-c4ccc5c(c4)OCO5)nn13)O2 (configuration not stated)	nt	6.7µM*	5.01µM*	-28.8%	?	-3.5%
COc1ccc(C2=CC(c3ccco3)n3ncnc3N2)cc1 (configuration not stated)	-19.7	33.6µM*	11.2µM*	-21.0%	30.3%	?
SMILES	PI5P4K alpha inh	PLK1 PBD inh	G9a inh	JMJD2A Tudor inh	HP1b binding inh	BAZ2B inh
CCOC(=O)c1ccccc1NC(=O)c1ccc2c(SCC(=O)O)c3c(nc2c1)CCCC3	-11.1	?	?	-29.9%	5.9%[57 µM]	50.1µM*
O=[N+]([O-])c1cccnc1N1CCN(c2ccc(F)cc2)CC1	-2.1	?	44.7µM*	25.1µM*	44.7µM*	39.8µM*
CCCCc1ccc(/C=C(\C#N)C(N)=S)s1	1.9	-16.5%	35.5µM*	35.5µM*	25.1µM*	44.7µM*
O=C(O)CNC(=O)c1ccc(Sc2ccccc2)c([N+](=O)[O-])c1	-12.5	-16.3%	5.1%	-16.2%	12.1%	-16.0%
CCOc1ccccc1CNC(=O)CN1C(=O)CCn2nc(-c3cn(C)c4ccccc34)cc21	nt	nt	-5.2%[59 µM]	-23.6%	0.0%[57 µM]	-12.3%
Cc1ccnc(NC(c2ccccc2O)c2oc(CO)cc(=O)c2O)c1 (configuration not stated)	-19.1	?	0.891µM*	-16.7%	1.0%	?
O=C(CN1CCCCCC1)NCCc1ccc(F)cc1	nt	-16.1%	8.91µM*	3.55µM*	?	50.1µM*
COc1ccc([C@]23Cc4cc(OC)c(OC)cc4C(O2)c2c(c4ccccc4oc2=O)O3)cc1	nt	nt	?	nt	nt	10µM*
O=C(CSc1nnnn1-c1cccc2c1CCCC2)N1CCOCC1	nt	-2.0%	-31.8%	-11.8%	5.8%	0.4%
O=C(NN1C(=O)/C(=C/c2cccs2)SC1=S)c1ccncc1	-21.6	-26.9%	44.7µM*	-30.9%	-13.3%	-25.0%
CCOc1ccccc1Nc1nnc(SCC(=O)NC2CCS(=O)(=O)C2)s1 (configuration not stated)	2.2	-0.1%	nt	1.0%	43.9%	nt
CC1CC=CC2C1C(=O)N(Cc1ccccc1)C2c1ccoc1 (configuration not stated)	nt	nt	nt	-24.8%	4.3%	nt
Cc1ccc(NC(=S)Nc2ccccn2)cc1C	-2.5	-18.9%	nt	3.6%	45.7%	-13.8%
O=C(CN1C(=O)CC(c2ccco2)Sc2ccccc21)Nc1ccc(OC(F)(F)F)cc1 (configuration not stated)	nt	nt	0.5%[59 µM]	-19.3%	5.2%	-0.2%
COc1ccc(-c2cc(C(=O)Oc3cccc(C)c3C)c3ccccc3n2)cc1	nt	nt	83.3%[59 µM]	58.8%	25.3%	43.2%
O=C(O)/C(=C/c1ccco1)c1ccccc1	nt	nt	?	nt	nt	-10.8%
COC(=O)[C@@]1(Cc2ccc(F)cc2)[C@H]2c3cc(C(=O)N4CCCC4)n(CCCNc4ncc(C(F)(F)F)cc4Cl)c3C[C@H]2CN1C(=O)c1ccccc1	3.4	-5.3%	31.6µM*	?	4.3%	-35.1%
CC1(C)CC(=O)C(C(=O)C2CCN(S(=O)(=O)c3ccccc3)CC2)C(=O)C1	0.5	-5.0%	-27.9%	100µM*	12.1%	-9.0%
